# HCMV inh = qHTS Assay for inhibitors of the human cytomegalovirus (HCMV); actives 4.5% (n = 410,000); activity change, negative = inhibition, % at 57.5 µM; AID 1259415, 2018; HFF cells, HCMV-luciferase reporter, 72 h; hits give low values; in the data active = activity change below about -60%; inconclusive = no clear call, values can overlap the other calls; inactive = above about -39%
#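 Two-dose cell screen: HFF monolayers treated with compounds and infected with luciferase-expressing HCMV at 1 PFU/cell, 72 h at 37C, then lysed for luciferase measurement.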
# VACV mCherry inh = qHTS for Stage-Specific Inhibitors of Vaccinia Orthopoxvirus: mCherry Reporter Primary qHTS; Vaccinia virus mCherry reporter infection, fluorescence; Potency, µM (titrated, usually from 36.5 µM), actives largely listed as inhibitors; actives 0.63% (n = 310,000); AID 720579, 2013; calls by dose curve; tested in A549 cells; note: nearly all actives have a fitted effect of over 35% in size
# Vaccinia Venus = qHTS for Stage-Specific Inhibitors of Vaccinia Orthopoxvirus: Venus Reporter Primary qHTS; Vaccinia virus Venus reporter expression, fluorescence; Potency, µM (doses to about 36.5 µM), hits mostly inhibitors; actives 0.46% (n = 330,000); calls by dose curve; tested in A549 cells; note: nearly all actives have a fitted effect of over 30% in size
# HCV inh = qHTS Assay for Inhibitors of Hepatitis C Virus (HCV); Huh7.5.1 HCVcc-Cre infection, luciferase reporter, 44 h; Potency, µM (series often up to 41.8 µM), actives largely listed as inhibitors; actives 3.4% (n = 340,000); active = well fitted inhibition curve with a large enough effect; inconclusive = small, poorly fitted or top-dose-only effect, or another doubt; inactive = no such curve, though single readings can be large or run the other way
#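 1,000 cells/well; 4 h culture; + compound; + HCVcc-Cre (~0.5 moi); 44 h; luciferase substrate, RT 15 min; read 15 sec.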
# FMDV antiviral = High Throughput Screening for Foot and Mouth Disease Virus Antivirals. FMDV antiviral cell-based qHTS. Potency, µM (top dose mostly 57.9 µM), usual class: inhibitors. actives 1.2% (n = 410,000). AID 1159524, 2015; calls by dose curve; tested in HEK293T cells; note: read-out not given here; nearly all actives have a fitted effect of over 45% in size
# Numbers stand for hits; – = inactive; ? = inconclusive; · = no result shown; [ ] = another dose, or the depositor's remark. Hits are enriched below; roughly 7.3% of the tested compounds scored in any of these assays.
SMILES,HCMV inh,VACV mCherry inh,Vaccinia Venus,HCV inh,FMDV antiviral
COC(=O)/C=C1\OC(C2CC2)c2ccccc21 (centres undefined),–,–,–,·,–
CCOc1ccccc1C(=O)NC1CCN(CC(=O)Nc2cc(OC)ccc2OC)CC1,?,·,·,11.2µM,–
COc1cc(C2CC(=O)Nc3c2c(=O)n(C)c2ncnn32)cc(OC)c1OC (centres undefined),–,–,–,·,–
CCN(CC)CCN(C(=O)/C=C/c1cccs1)c1nc2ccc(OC)cc2s1,–,·,·,?,–
COc1ccc(-c2cc3cc(OC)c(OC)cc3cn2)cc1,–,–,?,?,–
COc1ccc(CCNC(=O)c2ccc(CNS(=O)(=O)c3cc(C)ccc3C)cc2)cc1OC,?,·,?,?,20µM
Clc1nc(NCC2CCCO2)c2[nH]cnc2n1 (centres undefined),·,–,–,·,·
CCOC(=O)c1ccc(NS(=O)(=O)c2c(C)nc3sccn3c2=O)cc1,–,–,–,–,–
CCOC(=O)c1cccc(NC(=O)CCc2nc(-c3ccc(C)cc3)no2)c1,–,·,–,?,?
c1ccc(CN(Cc2ccccc2)c2c3c(nc4ncnn24)CCC3)cc1,-93.7,·,·,–,–
CC(=O)c1ccccc1OCC(O)CN1CCN(C(c2ccccc2)c2ccccc2)CC1 (centres undefined),–,·,?,10µM,–
O=C(Nc1cccc(-c2cnc3ccccc3n2)c1)c1cccc(NC(=O)c2ccco2)c1,–,·,·,10µM,?
CCOC(=O)c1ccc(NC(=O)CCc2nc(-c3ccccc3)no2)cc1,–,–,–,?,20µM
CCN(CC)CCNC(=O)c1cc2ccccc2nc1Cl,–,–,–,–,–
Cc1ccc(Cl)cc1N1CCN(C(=O)C2CCN(S(=O)(=O)c3cnc[nH]3)CC2)CC1,–,–,–,–,–
COc1ccc(S(=O)(=O)NC(=O)C2(C)CCN2C(=O)C2CCCCC2)cc1OC (centres undefined),–,–,–,·,–
COC(=O)c1c(NC(=O)C(Cl)Cl)sc2c1C(C(=O)OC)CC2 (centres undefined),-62,·,·,?,?
Cc1cc(C(=O)NCc2cc(F)cc3c2OCOC3)nn1C,–,–[7.34 µM],–[7.34 µM],–,–
CC12CCC(C(=O)N3CCC(Cc4ccccc4)CC3)(C(=O)C1=O)C2(C)C (centres undefined),–,–,–,–,–
O=C(Nc1cc(Oc2ccc(Cl)cc2)cc([N+](=O)[O-])c1)c1ccco1,–,–,–,10µM,–
N#CCC(=O)N/N=C/c1c(-c2ccccc2)n(-c2ccccc2)c2ccccc12,–,–,–,14µM,?
O=C(NCc1ccc(F)cc1)C(c1ccccc1)c1ccccc1,–,·,·,–,–
Clc1cccc(N2CCN(c3c4c(nc5nncn35)CCC4)CC2)c1,-64.8,?,–,·,22.4µM
CCc1cc2c(N3CCCCC3)ncnc2s1,–,·,–,11µM,?
Cn1cc([N+](=O)[O-])c(C(=O)Nc2cc(Oc3ccccc3)cc([N+](=O)[O-])c2)n1,-99.4,14.1µM,?,?,?
SMILES,HCMV inh,VACV mCherry inh,Vaccinia Venus,HCV inh,FMDV antiviral
Cc1ccc2nc(-c3ccc(SCC(=O)Nc4nnc(C)s4)nc3)[nH]c2c1,–,?,11µM,–,–
COC(=O)[C@@]1(Cc2ccc(OC)cc2)[C@@H]2C(=CC(=O)[C@H]2CC(=O)C(=O)N2CCCC2)CN1C(=O)c1ccccc1,·,?,–,–,16µM
CN(C)c1ccc(Nc2ncnc3c2c(-c2ccccc2)cn3-c2cccc(Cl)c2)cc1,?,–,–,·,–
COc1ccc(Nc2nccc3c2cc(-c2ccccc2OC)n3C)cc1,-67,·,·,·,·
Cc1ccc(NC(=O)COCc2cc(-c3cccs3)on2)cc1Cl,–,–,–,·,–
Cc1ccccc1N1CCN(C(=O)c2cc(-c3ccccc3)nc3c2cnn3C(C)C)CC1,–,–,–,·,–
O=C(CNC(=O)c1ccccc1C(F)(F)F)N/N=C/c1cccs1,–,·,·,–,–
CCCCOc1ccc(-c2cc(C(=O)NNC(=S)NCC)c3ccccc3n2)cc1,-93,·,·,11µM,?
CCn1c(SCc2ccc(F)cc2)nc2c(c1=O)SCC2,–,–,–,–,–
